One experiment deals with CRL-7250. The experiment is described as follows: Cytotoxic Profiling of Annotated Libraries Using Quantitative High-Throughput Screening (AID 1296008). Also: nearly all actives have a fitted effect of over 60% in size. Also: potency is read from the fitted curve at half-maximal effect. As to max response: % is scaled to controls: 0 for no effect and ±100 for the full control effect. As to conditions: Five cell lines viability, CellTiter-Glo ATP luminescence, 48-72 h; max response: active compounds read low. In outline: (§1)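 Cytotoxicity was measured as CellTiter-Glo ATP luminescence, read after 10 min at room temperature. Compound treatment of the cells lasted 48 or 72 hr at 37 degrees Celsius in a qHTS format.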

Another experiment relates to HEK293. The description is as above. As to conditions: Five cell lines viability, CellTiter-Glo ATP luminescence, 48-72 h; max response: active compounds read low. In short, it runs like this: as §1
Experiment [1] concerns HaCat. Described as above. The following applies: Five cell lines viability, CellTiter-Glo ATP luminescence, 48-72 h; max response: active compounds read low. In outline:
as §1

A further experiment deals with KB-3-1. The experiment is described as above. As to conditions: Five cell lines viability, CellTiter-Glo ATP luminescence, 48-72 h; max response: active compounds read low. In outline: as §1
Experiment [2] concerns NIH3T3. The description is as above. The following applies: Five cell lines viability, CellTiter-Glo ATP luminescence, 48-72 h; max response: active compounds read low. In outline:
as §1

For experiment [3], the system named is HACAT. Nature of the experiment: qHTS assay to identify novel small-molecules to repurpose for Merkel cell carcinoma treatment (AID 1296009). Also: nearly all actives have a fitted effect of over 60% in size. As to conditions: MCC and control cell lines, CellTiter-Glo viability, 72 h; at 44.8 µM (top of the series) unless noted. In outline:
(§2)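 Cell viability measured by CellTiter-Glo following 72 hr compound treatment at 37 degree celsius, with NPC and MIPE libraries tested in 8- and 11-point concentration series.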

In a further experiment the test system is HEK293T. The experiment is described as above. As to conditions: MCC and control cell lines, CellTiter-Glo viability, 72 h; series mostly up to 44.8 µM. In short, it runs like this: as §2
Experiment [4] has as its system NIH3T3. The experiment is described as above. As to conditions: MCC and control cell lines, CellTiter-Glo viability, 72 h; at 44.8 µM (top of the series) unless noted. In outline: as §2
The test system of a further experiment is C33A. Nature of the experiment: Primary qHTS to identify gynecologic anti-cancer compounds using libraries of approved drugs and bioactive compounds (AID 1345084). Also: % is scaled to controls: 0 for no effect and ±100 for the full control effect; nearly all actives have a fitted effect of over 55% in size. The following applies: Gynecologic cancer cell panel viability, ATPlite luminescence, 48 h; series mostly up to 57.5 µM. In outline: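 Cells, 1,000 per well, were allowed to settle for 16 h at 37 C before compound addition. Five concentrations were tested for 48 h, and viability was read by ATPlite luminescence after 15 min at room temperature.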

Structures are written as SMILES. “And” between values parts separate entries of the source, which are not always exact repeats. Identical values can stand only once. Inconclusive results are not listed. Values without a mark were called inactive. The source made the active and inactive calls. Calls follow the shape of the dose curve; as a rule, active = well fitted curve in the direction sought with a large enough effect; inconclusive = small, poorly fitted or top-dose-only effect, or another doubt; inactive = no such curve, though single readings can be large; an effect the other way counts as inactive or inconclusive.

In the case of `CC1=CC(=O)CC(C)(C)C1CCC(C)OC1OC(COC(=O)c2cc(O)c(O)c(O)c2)C(O)C(O)C1O` (configuration not stated), the max response in the experiment on CRL-7250 was -1.65%. Moreover, the molecule was classed as inactive with HEK293, with HaCat [1], with KB-3-1 and in the experiment with NIH3T3 [2]. The outcome in the experiment with HACAT [3] and in the experiment with NIH3T3 [4] was “inactive [at 17.4 µM]” in each case. The Potency result with HEK293T and in the experiment on C33A was “inactive” each time.

In the case of `C=C[C@](C)(CC/C=C(\C)C(=O)O)O[C@@H]1OC[C@H](O)[C@H](O)[C@H]1O`, the max response in the experiment with CRL-7250 was -0.0118%; in the experiment with KB-3-1, 3.33%; in the experiment on NIH3T3 [2] it was 2.21%. Also, the call in the experiment with HEK293, with HaCat [1] and in the experiment on HACAT [3] was inactive. The Potency result in the experiment with HEK293T and in the experiment with C33A was “inactive” each time.

As to `C=C1CCC2(OC1)OC1CC3C4CC=C5CC(O)CC(O[C@@H]6OC[C@@H](O)[C@H](O)[C@H]6O)C5(C)C4CCC3(C)C1(O)C2C` (some centres not stated), the molecule was classed as inactive in the experiment on CRL-7250, in the experiment on HEK293, in the experiment on HaCat [1] and in the experiment on NIH3T3 [2]. Moreover, the max response in the experiment on KB-3-1 is -0.359%. Further, the outcome in the experiment on HACAT [3] and in the experiment with NIH3T3 [4] was “inactive [at 17.4 µM]” throughout. Moreover, the Potency result in the experiment on HEK293T and in the experiment on C33A was “inactive” each time.

For `CC(C)C1(O[C@@H]2O[C@H](CO)[C@@H](O)[C@H](O)[C@H]2O)CC=C(CO)CC1` (some centres not stated), the outcome in the experiment on CRL-7250, with HEK293, in the experiment on HaCat [1] and with HACAT [3] was inactive. The max response in the experiment on KB-3-1 was -0.585%; in the experiment with NIH3T3 [2] it was 0.631%. Also, the Potency result in the experiment on HEK293T and with C33A was “inactive” throughout.

Turning to `CC(=C/C(=O)O)/C=C/[C@]1(O)[C@@]2(C)CO[C@]1(C)C[C@H](O[C@@H]1O[C@H](CO)[C@@H](O)[C@H](O)[C@H]1O)C2`, the figures for the max response in the experiment with CRL-7250, in the experiment with KB-3-1 and with NIH3T3 [2] were 1.76%, 0.594% and -8.59%, respectively. Also, the molecule was classed as inactive in the experiment with HEK293 and in the experiment on HaCat [1]. Moreover, the outcome with HACAT [3] is “inactive [at 17.4 µM]”. Moreover, the Potency result in the experiment with HEK293T and in the experiment on C33A was “inactive” throughout.

On to `C=CC1C(O[C@@H]2O[C@H](CO)[C@@H](O)[C@H](O)[C@H]2O)OC=C(C(=O)OC)C1CC(=O)O` (some centres not stated), for which the molecule was classed as inactive in the experiment on CRL-7250, in the experiment with HEK293 and with HaCat [1]. Besides, the max response with KB-3-1 was 9.2%; in the experiment with NIH3T3 [2], 3.11%. In the experiment with HACAT [3], the outcome was “inactive [at 17.4 µM]”. The Potency result in the experiment on HEK293T and in the experiment on C33A was “inactive” each time.

On to `COc1cc(O[C@@H]2O[C@H](CO)[C@@H](O)[C@H](O)[C@H]2O)c(CCC(=O)OC[C@H]2O[C@@H](Oc3cc(OC)c(C4OC(=O)C(C)(O)C4O)cc3CCC(=O)O)[C@H](O)[C@@H](O)[C@@H]2O)cc1C1OC(=O)C(C)(O)C1O` (some centres not stated), for which the max response with CRL-7250 is 1.01%; in the experiment on KB-3-1, 9.44%; in the experiment on NIH3T3 [2] it was -2.47%. Further, the molecule was called inactive in the experiment on HEK293 and with HaCat [1]. The outcome with HACAT [3] and with HEK293T was “inactive [at 9.27 µM]” each time. Besides, the activity change, negative = cytotoxicity in the experiment with C33A is -6.26% [at 11.6 µM].

Turning to `CC1CC(O)C2(C)C(C(=O)O)=CCCC2C1(C)CCc1ccoc1` (configuration not stated), the max response with CRL-7250 is 0.739%; with NIH3T3 [2], -2.92%. Also, the outcome with HEK293, with HaCat [1], in the experiment on KB-3-1 and with HACAT [3] was inactive. Besides, the Potency result in the experiment on HEK293T and in the experiment with C33A was “inactive” each time.

`Cc1cccc(-c2[nH]c(CNc3ccccc3F)nc2-c2ccc3ncnn3c2)n1`: the molecule was called inactive with CRL-7250, with HEK293, in the experiment on HaCat [1] and in the experiment on HACAT [3]. Besides, the max response in the experiment with KB-3-1 was 6.62%. In addition, in the experiment on NIH3T3 [2], the Potency is 7.31 µM (active). Moreover, the Potency result in the experiment with HEK293T and in the experiment with C33A was “inactive” in each case.

As for `CC1CCC2(C(=O)OC3OC(CO)C(O)C(O)C3O)CCC3(C(=O)O)C(=CCC4C5(C)CCC(OC6OC(C)C(O)C(O)C6O)C(C)(C)C5CCC43C)C2C1C` (configuration not stated), the values for the max response in the experiment on CRL-7250 and with NIH3T3 [2] were 1.53% and 4.68%, respectively. The molecule was called inactive with HEK293, in the experiment with HaCat [1] and in the experiment on KB-3-1. In addition, the outcome with HACAT [3] was “inactive [at 17.4 µM]”. Further, the Potency entry in the experiment on HEK293T and in the experiment on C33A was “inactive” in each case.

On to `O=C(O)[C@H]1CCCC[C@H]1C(=O)N1CCc2ccccc2[C@H]1CN1C(=O)c2ccccc2C1=O`, for which the max response was 1.46% in the experiment on CRL-7250 and 2.69% with NIH3T3 [2]. The molecule was called inactive in the experiment with HEK293, with HaCat [1], in the experiment with KB-3-1 and with HACAT [3]. Also, the Potency entry in the experiment on HEK293T and in the experiment on C33A was “inactive” each time.

As for `C/C(=C/CO)CC[C@@H]1[C@@]2(C)CCC[C@](C)(C(=O)O)C2CC[C@@]1(C)O` (some centres not stated), the figures for the max response with CRL-7250, with KB-3-1 and in the experiment on NIH3T3 [2] were 2.67%, 3.08% and -1.08%, respectively. In addition, the outcome in the experiment on HEK293, in the experiment with HaCat [1] and with HACAT [3] was inactive. Moreover, the Potency entry in the experiment with HEK293T and with C33A was “inactive” each time.

Regarding `C[C@@H]1C(=O)O[C@H]2CC34[C@H]5C[C@@H](C(C)(C)C)C36[C@@H](OC(=O)[C@@H]6O)OC4(C(=O)O5)[C@]21O` (some centres not stated), the max response with CRL-7250 was -2.58%; with KB-3-1, 9.69%; with NIH3T3 [2], 4.14%. Besides, the molecule was classed as inactive with HEK293, in the experiment with HaCat [1] and in the experiment on HACAT [3]. Moreover, the Potency entry in the experiment on HEK293T and in the experiment on C33A was “inactive” throughout.

Turning to `O=C(OCc1cccc(O)c1O[C@@H]1O[C@H](CO)[C@@H](O)[C@H](O)[C@H]1O)C1(O)C(=O)C2C=CC1C1C=CC(=O)C(O)(C(=O)OCc3cccc(O)c3O[C@@H]3O[C@H](CO)[C@@H](O)[C@H](O)[C@H]3O)C21` (some centres not stated), the max response in the experiment on CRL-7250 is -8.04%; in the experiment on NIH3T3 [2] it was 3.82%. Moreover, the molecule was classed as inactive in the experiment on HEK293, with HaCat [1] and with KB-3-1. In addition, the outcome in the experiment with HACAT [3] and in the experiment with HEK293T was “inactive [at 9.27 µM]” throughout. Also, in the experiment with C33A, the activity change, negative = cytotoxicity was -2.5% [at 11.6 µM].

For the molecule `CCCCN(CCCC)C(=O)CN1C[C@H](c2ccc3c(c2)OCO3)[C@@H](C(=O)O)[C@@H]1c1ccc(OC)cc1`, the max response was -2.69% in the experiment with CRL-7250; 2.42% and 5% in the experiment on NIH3T3 [2]. The call in the experiment with HEK293, with HaCat [1], in the experiment on KB-3-1 and in the experiment with HACAT [3] was inactive. Besides, the Potency result in the experiment with HEK293T and with C33A was “inactive” throughout.

The values above are taken from PubChem BioAssay (NCATS).
